CF NFkB block = blocks PAF-induced NF-kB reporter in cystic fibrosis cells; inhibition, % at 5 µM; actives 0.86% (n = 360,000); AID 588850; KKLEB NF-kB-GFP reporter, GFP fluorescence overnight;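 active = at least 50% inhibition at 5 µM, scaled per plate between neutral and stimulator controls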;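 note: PAF is a Pseudomonas aeruginosa culture filtrate used as stimulus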
TWEAK-Fn14 inh = blocks TWEAK-Fn14 interaction in a reporter cell assay; TWEAK-stimulated Fn14 reporter cells, luciferase luminescence, 8 h; inhibition, % at 10 µM; actives 2% (n = 360,000); in the data active = inhibition above about 50%
TROY NFkB inh = inhibitors of TROY-dependent NF-kB signaling; Q293 LMP1-TROYcd NF-kB luciferase reporter, 4 h; inhibition, % at 10 µM; actives 0.98% (n = 360,000);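 active = compounds whose plate-normalised and pattern-corrected inhibition of the luciferase reporter signal at the single screening dose is 50% or more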
KKLEB tox = reduces viability of KKLEB cystic fibrosis airway cells; KKLEB CF airway cells viability, ATPlite luminescence, overnight; hits give low values; cells stimulated with P. aeruginosa culture filtrate; activity change (cytotoxicity), % at 5 µM; actives 0.36% (n = 360,000);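 active = corrected activity change at or below -50% at 5 µM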
HIF-2a block = HIF-2a inhibition; 786-0 RCC cells HIF-2a reporter, luciferase luminescence, overnight; inhibition, % at 18.8 µM; actives 0.72% (n = 360,000);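 active = inhibition of the luminescence signal of 40% or more relative to plate controls, in a single-dose primary screen at 18.75 µM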
Peg3 promoter = Peg3 promoter activity inhibition; inhibition, % at 20 µM; AID 588405; actives 1.7% (n = 360,000); HeLa PEG-Prom luciferase reporter, luminescence, overnight;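 active = inhibition of at least 50% at 20 µM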
CF NFkB inh conf = CF NF-kB inhibition confirmation, single concentration; inhibition, % at 5 µM; KKLEB CF airway cells, PAF-induced NF-kB-GFP fluorescence, overnight; shares compounds with CF NFkB block; actives 64% (n = 1,300); in the data active = inhibition above about 40%;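 note: stimulus PAF is a Pseudomonas aeruginosa filtrate and not platelet activating factor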
Of the large screens only hits and unclear results are named; the others gave an inactive call (follow-up assays come after a bar, where shown). Only some compounds are listed: those with a hit (about 4% of all), similar ones and a draw of the others.

Oc1c(Cl)cc(Cl)cc1CNc1nccs1	none
CCCCCOC(=O)c1[nH]c2c(c1C)C(=O)CC(c1ccco1)C2 (configuration not stated)	CF NFkB block 52 | CF NFkB inh conf 85
O=C(CCCN1C(=O)/C(=C\c2ccccc2)SC1=S)Nc1ccc(O)cc1C(=O)O	none
CC1(C)OC2CC3C4CC(F)C5=CC(=O)C=CC5(C)C4(F)C(O)CC3(C)C2(C(=O)CO)O1 (configuration not stated)	CF NFkB block 75 | CF NFkB inh conf inactive
CC(C(=O)NC1CCCC1)n1c(-c2ccccn2)nc2ccccc21 (configuration not stated)	none (no result: CF NFkB block, TWEAK-Fn14 inh, TROY NFkB inh, KKLEB tox, Peg3 promoter)
CC1Cc2ccccc2N1c1ncnc2nc[nH]c12 (configuration not stated)	CF NFkB block 65, TWEAK-Fn14 inh 60 | CF NFkB inh conf 87
O=[N+]([O-])c1ccc(O)c(C2CCCCC2)c1	CF NFkB block 64, TWEAK-Fn14 inh 52, TROY NFkB inh 61 | CF NFkB inh conf 93
c1ccc(-c2ccc3cnccc3n2)cc1	none
CC[n+]1ccc(/C=C2\Sc3ccccc3N2CCCS(=O)(=O)[O-])c2ccccc21	none
COc1ccc(N2CCN(CCCn3cnc4c(OC)ncnc43)CC2)cc1	none
COc1ccc2oc(C(=O)OCC(=O)NC3(C#N)CCCC3)c(C)c2c1	none
C=C1CCC[C@]2(C)C[C@H]3OC(=O)C(CNC(C)(CO)CO)[C@H]3CC12 (some centres not stated)	CF NFkB block 74.7 | CF NFkB inh conf inactive
CCCn1c(N)c(N(CCOC)C(=O)CSc2cc(C)c3ccccc3n2)c(=O)[nH]c1=O	none
CCOC(=O)c1ccc(NC(=O)c2c(C)[nH]c(C(=O)OCC)c2C)cc1	none
C[C@@H]1C[C@H]2[C@@H]3C[C@H](F)C4=CC(=O)C=C[C@]4(C)[C@@]3(F)[C@@H](O)C[C@]2(C)[C@@]1(O)C(=O)CO	CF NFkB block 78 | CF NFkB inh conf inactive
C[C@]12CCC(O)CC1CCC1C2CC[C@]2(C)C(c3cc(C(F)(F)F)n[nH]3)CCC12 (some centres not stated)	CF NFkB block 56.5, TROY NFkB inh 60.5, Peg3 promoter 100.8 | CF NFkB inh conf 71.4
Cc1ccc(S(=O)(=O)N(C(=O)c2ccncc2)c2ccc(OC(=O)c3ccncc3)cc2)cc1	none
O=C(NCCc1c[nH]c2ccccc12)c1ccc([N+](=O)[O-])o1	CF NFkB block 70 | CF NFkB inh conf 43
CCN1C[C@@H]2[C@@H]3C(=O)N(Cc4ccccc4)C(=O)[C@@H]3[C@](Cc3ccccc3)(C1=O)N2C(=O)c1ccc(Br)cc1	none
Nc1c(C(=O)Nc2ccccc2)sc2ncc([N+](=O)[O-])cc12	none
Cc1ccc(N(CCC#N)C(=O)COC(=O)c2cc(C)oc2C)cc1	none
Cc1cc2c(NC3CCCCC3)ncnc2s1	none
COc1ccc(-c2csc(/C(C#N)=C\c3ccc(O)c([N+](=O)[O-])c3)n2)cc1OC	CF NFkB block 79.3, TWEAK-Fn14 inh 59.8 | CF NFkB inh conf 79.8
CCOc1ccc(NC(=S)NNc2ccnc3cc(Cl)ccc23)cc1	none
CN(C)S(=O)(=O)c1cccc(NC(=O)c2cncc(Br)c2)c1	none
O=C(c1ccc(O)c(Br)c1)c1cc(Br)ccc1O	CF NFkB block 66, TROY NFkB inh 50 | CF NFkB inh conf 61
Cc1ccc(NS(=O)(=O)c2ccc(-c3cnc(C4CC4)o3)cc2)c(C)c1	CF NFkB block 65.1 | CF NFkB inh conf 65.1
Cc1cc(Br)cn2c(Cc3ccsc3)c(-c3ccc(Cl)cc3)nc12	CF NFkB block 50 | CF NFkB inh conf inactive
Cc1ccc(Nc2nc3nonc3[nH]c2=O)cc1Cl	CF NFkB block 52, TWEAK-Fn14 inh 59 | CF NFkB inh conf 81
CCNC(=S)N/N=C/c1cn(Cc2ccc(F)cc2)c2ccccc12	none
CC(NC(=O)C12CC3CC(CC(C3)C1)C2)c1ccc(F)cc1 (configuration not stated)	none
Cn1cc(C(N)=O)c2ccccc21	none

Source: PubChem BioAssay
